Screens: PubChem, Broad Institute
Shown is part of a subset that was picked to be rich in hits.
NOMO-1 viab – NOMO-1 AML cell viability reduction, primary screen, STK33 inhibitor project, CellTiter-Glo luminescence | NOMO-1 AML viability, 72 h | inhibition, % (concentration not given with the values) | 37,000 compounds, 7.5% hits | AID 2330, 2010; in the data active = inhibition above about 80%
STK33 inh – STK33 kinase inhibitors, primary screen, biochemical, luminescence, ADP-Glo, MBP substrate. Serine/threonine-protein kinase 33 (Homo sapiens), Q9BYT3. inhibition, % at 12.5 µM. AID 2322, 2010. 27,000 compounds, 0.44% hits; in the data active = inhibition above about 20%
Target sequence (Q9BYT3 whole entry, looked up): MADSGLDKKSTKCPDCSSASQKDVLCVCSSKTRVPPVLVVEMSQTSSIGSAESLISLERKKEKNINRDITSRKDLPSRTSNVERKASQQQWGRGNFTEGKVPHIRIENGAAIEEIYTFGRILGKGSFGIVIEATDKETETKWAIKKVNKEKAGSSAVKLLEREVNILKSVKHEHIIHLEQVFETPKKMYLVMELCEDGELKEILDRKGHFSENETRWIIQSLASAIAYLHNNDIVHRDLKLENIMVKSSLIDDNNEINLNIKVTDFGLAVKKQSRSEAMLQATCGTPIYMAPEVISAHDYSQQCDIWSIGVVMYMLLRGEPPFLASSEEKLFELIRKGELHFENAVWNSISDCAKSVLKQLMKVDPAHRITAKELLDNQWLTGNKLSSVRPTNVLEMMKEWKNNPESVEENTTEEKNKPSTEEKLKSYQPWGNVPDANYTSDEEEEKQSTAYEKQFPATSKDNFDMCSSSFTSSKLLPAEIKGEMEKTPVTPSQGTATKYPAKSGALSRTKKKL
PD-1 reverse act – activators reversing PD-1 mediated T-cell inhibition, primary screen, luminescence, primary human CD4 T cells, PD-L1 beads. CellTiter-Glo 96 h. activation, % (no concentration beside the values). AID 2316, 2010. 29,000 tested, under 10 active; call rule not given here;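 also: 0% = median vehicle wells and 100% = positive control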
* = called active by the depositor; . = no result shown.

SMILES	NOMO-1 viab	STK33 inh	PD-1 reverse act
C[C@@H]1CN([C@@H](C)CO)C(=O)c2cc(NC(=O)Nc3ccc(C(F)(F)F)cc3)ccc2O[C@@H]1CN(C)S(=O)(=O)c1cccs1	109*	3	-3
COc1ccc2nc(Nc3nc(CSc4ccc(Cl)cc4)cc(=O)[nH]3)nc(C)c2c1	84*	6	.
C=CC(C)(C)[C@@]12CC(=O)C(=O)N3/C(=C/c4cnc[nH]4)C(=O)N[C@]31N(OC)c1ccccc12	118*	-2	0
C[C@H]1CN([C@@H](C)CO)C(=O)c2cc(NC(=O)NC3CCCCC3)ccc2O[C@H]1CN(C)Cc1ccc2c(c1)OCO2	102*	.	-2
COc1cc([C@@H]2c3cc4c(cc3[C@H](O)[C@H]3COC(=O)[C@H]23)OCO4)cc(OC)c1OC	113*	1	.
C[C@H](CO)N1C[C@H](C)[C@H](CN(C)C(=O)Nc2ccc(F)cc2)Oc2ccc(NC(=O)Nc3ccc(C(F)(F)F)cc3)cc2CC1=O	45	.	.
c1ccc(C2C3=C(CCCC3)SC3=C2CCCC3)cc1	98*	.	-1
C[C@@H]1CN([C@H](C)CO)C(=O)c2cc(NC(=O)C3CC3)ccc2O[C@H]1CN(C)C(=O)Nc1ccc2c(c1)OCO2	36	.	.
C[C@@H]1CN([C@H](C)CO)C(=O)c2cccc(NC(=O)c3ccncc3)c2O[C@@H]1CN(C)Cc1ccc(Cl)c(Cl)c1	19	.	.
C[C@H]1CN([C@@H](C)CO)C(=O)c2cc(NS(=O)(=O)c3ccccc3)ccc2O[C@@H]1CN(C)Cc1ccc(-c2ccccc2)cc1	87*	2	-2
Cc1cc(Cn2ccc(C(F)(F)F)n2)c(C)c(-c2c(C#N)c(N)nc3c2CCCCC3)c1	33	-3	.
Cn1c(SCc2nc(-c3ccc(Cl)cc3)no2)nnc1-c1ccccc1	-20	1	.
Cc1ccc(S(=O)(=O)N(CC(=O)O)c2ccccc2C)cc1	5	0	.
CNC[C@H]1Oc2ccc(NC(=O)Nc3ccccc3)cc2C(=O)N([C@@H](C)CO)C[C@H]1C	7	.	1
Cc1nc([N+](=O)[O-])c(Sc2nc3ccccc3[nH]2)n1Cc1ccccc1	101*	3	-14
C=C1C(=O)O[C@H]2[C@H]1C[C@H](OC(=O)/C(C)=C\C)/C(C)=C\CC[C@@]1(C)O[C@@H]21	121*	-2	-15
CC(C)NC(=O)N(C)C[C@@H]1OCCCC[C@@H](C)Oc2ccc(NC(=O)Nc3cccc4ccccc34)cc2C(=O)N([C@H](C)CO)C[C@@H]1C	29	-4	.
C[C@H](CO)N1C[C@H](C)[C@H](CN(C)Cc2ccc(Oc3ccccc3)cc2)Oc2ccc(NC(=O)Nc3ccc(C(F)(F)F)cc3)cc2CC1=O	119*	-4	-4
COc1ccc(C#Cc2ccc3c(c2)[C@]2(C(=O)N3)[C@H](C(=O)N3CCN(c4ncccn4)CC3)[C@H]3C(=O)O[C@H](c4ccccc4)[C@H](c4ccccc4)N3[C@@H]2c2ccc(O)cc2)cc1	.	8	.
C[C@H]1CN([C@@H](C)CO)C(=O)CCCn2cc(nn2)CO[C@H]1CN(C)C(=O)OCc1ccccc1	.	-5	.
COc1ccc(NC(=O)CCC(=O)O)cc1	26	-6	.
C[C@@H]1CN([C@@H](C)CO)C(=O)c2cc(NC(=O)Cc3cn(C)c4ccccc34)ccc2O[C@H]1CN(C)C(=O)Nc1cccc2ccccc12	18	.	-1
C[C@@H]1CN([C@@H](C)CO)C(=O)c2cc(NC(=O)Nc3cccc4ccccc34)ccc2O[C@@H]1CN(C)Cc1ccc2c(c1)OCO2	43	.	-2
C[C@H]1CN([C@@H](C)CO)C(=O)Cc2cc(NC(=O)NC3CCCCC3)ccc2O[C@@H]1CN(C)Cc1ccccc1	27	-1	2
Cc1ccc(NC(=O)CSc2nnc(N)s2)c(Br)c1	-16	-2	.
O=C(CCn1[nH]c(=O)c2ccccc2c1=O)NCc1ccccc1	-11	1	2
CCNS(=O)(=O)c1cc(C)ccc1-n1cnnn1	-5	2	.
